Results: PubChem BioAssay AID488975 (Johns Hopkins Ion Channel Center, 2010)
In all, about 310,000 compounds went through this assay and about 2,600 (0.84%) were called active.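 Rule for the calls: active = B-score over 3 SD under the library average, and starting fluorescence ratio not unusually high; inactive = the rest.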 The list comes from a sample in which actives are over-represented; it also holds similar structures and randomly drawn compounds.

These compounds were tested against High affinity choline transporter 1 (Homo sapiens) (UniProt Q9GZV3) (assay: inhibits the human high affinity choline transporter (AID 488975;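 for B-score: choline stimulus applied at its EC90 after an EC20 pre-addition; B-score computed on integrated fluorescence ratio after choline addition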)). Conditions: CHT-expressing cells, membrane potential dye, choline response, at 10 µM; stronger effect = lower value.
High affinity choline transporter 1 (Homo sapiens), sequence (Q9GZV3 whole entry, looked up): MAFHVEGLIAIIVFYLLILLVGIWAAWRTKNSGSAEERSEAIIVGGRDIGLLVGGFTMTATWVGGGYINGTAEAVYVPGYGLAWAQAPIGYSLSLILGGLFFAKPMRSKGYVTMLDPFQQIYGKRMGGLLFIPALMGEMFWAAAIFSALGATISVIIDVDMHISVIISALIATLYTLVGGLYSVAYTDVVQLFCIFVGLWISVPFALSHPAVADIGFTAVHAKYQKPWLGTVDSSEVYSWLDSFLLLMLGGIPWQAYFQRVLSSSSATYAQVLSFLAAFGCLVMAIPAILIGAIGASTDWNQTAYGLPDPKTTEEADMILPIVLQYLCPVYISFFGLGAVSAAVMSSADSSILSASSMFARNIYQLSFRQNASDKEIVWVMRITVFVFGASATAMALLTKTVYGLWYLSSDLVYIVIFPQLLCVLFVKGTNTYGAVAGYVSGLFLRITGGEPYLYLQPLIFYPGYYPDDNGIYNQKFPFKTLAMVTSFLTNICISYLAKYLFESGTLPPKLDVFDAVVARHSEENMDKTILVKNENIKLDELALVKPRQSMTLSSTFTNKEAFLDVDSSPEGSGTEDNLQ

SMILES	B-score
CCN(CC)c1ccc(NC(=O)c2ccc(=O)[nH]c2)cc1S(=O)(=O)Nc1ccc(OC)cc1	inactive
CCN(CC(=O)Nc1cc(Cl)ccc1C)C(=O)CSCc1ccc(C)cc1	inactive
Cc1nc2c(c(C)nn2-c2ccccc2)c(C)c1C	inactive
CCOC(=O)C1(CCOc2ccccc2)CCN(Cc2cc(OC)cc(OC)c2)CC1	inactive
Cc1ccc(S(=O)(=O)CC(=O)Nc2c(C)n(C)n(-c3ccccc3)c2=O)cc1	inactive
O=C(NCCCn1ccnc1)Nc1ccc(Cl)cc1Cl	inactive
O=C(N/N=C/c1cc(Cl)cc([N+](=O)[O-])c1O)C(O)(c1ccccc1)c1ccccc1	inactive
Cc1cc(C(=O)OCC(=O)NCc2ccco2)c(C)n1-c1ccccc1	-10 (active)
CN(CCO)c1ccc(/C=N/Nc2nncc3ccccc23)cc1	inactive
CCOC(=O)C1(CCOC)CCN(Cc2ccc(C(=O)OC)cc2)CC1	-7.63 (active)
COCCn1cnc2c1c(=O)n(Cc1ccc(Br)cc1)c(=O)n2Cc1ccccc1	inactive
CCc1ccc(OC(C)C(=O)Nc2ccc(S(=O)(=O)Nc3cc(C)on3)cc2)cc1 (stereo unspecified)	inactive
COc1ccc(N2C(=O)CC(SC(C)C)C2=O)cc1 (stereo unspecified)	inactive
Cc1c(Cl)cccc1NC(=O)Nc1ccc(C(=O)N2CCCC2)cc1	inactive
COc1ccc(C(=O)NNC(=S)NC(=O)c2ccccc2)cc1	-5.26 (active)
COc1cccc(N2CC(NS(=O)(=O)c3ccc(Cl)cc3)CC2=O)c1 (stereo unspecified)	inactive
COc1cc(C2C(C(=O)c3cccs3)=C(O)C(=O)N2CCN2CCOCC2)ccc1OCCC(C)C (stereo unspecified)	inactive
CCOc1cc(C(=O)Nc2ccc(S(=O)(=O)Nc3cnc4ccccc4n3)cc2)cc(OCC)c1OCC	inactive
COc1ccc(C2=NOC(Cn3nc(C(=O)NCc4ccc5c(c4)OCO5)cc3-c3ccccc3)C2)cc1 (stereo unspecified)	inactive
N=c1c2c(-c3ccccc3)c(-c3ccccc3)n(Cc3ccccc3)c2ncn1CCCO	-9.35 (active)
O=C(Oc1ccc(-c2nnco2)cc1)c1ccc(F)c(S(=O)(=O)N2CCOCC2)c1	inactive
CC(C)(C)S(=O)(=O)c1ccccc1-c1noc(-c2ccccc2)c1C(N)=O	inactive
C/C(=N\Nc1nc2ccccc2[nH]1)c1cccs1	-6.15 (active)
O=C(CNC(=O)c1ccccc1Br)NCCSc1ccc(Br)cc1	inactive

SMILES	B-score
COc1ccc(C(=O)NC(C)c2nccs2)cc1OC1CCN(C(C)C)CC1 (stereo unspecified)	-5.22 (active)
CC(C)CC(=O)Nc1nnc(S(=O)(=O)N(C)c2ccc(Cl)cc2)s1	inactive
CCC(Oc1ccccc1C)C(=O)Nc1ccc(S(=O)(=O)Nc2cc(C)on2)cc1 (stereo unspecified)	-6.05 (active)
C#CCOCCOCCOCCNc1nc(N2CCN(C(=O)Cn3cc(CCCCN)nn3)CC2)nc(N2CCN(C(=O)[C@H](CCCCN)n3cc(CCC(=O)O)nn3)CC2)n1	inactive
O=C(Nc1ccccc1C(=O)NCCCn1ccnc1)c1ccc(Cl)cc1Cl	-5.25 (active)
OCCCNc1nc(-c2ccccc2)c2cc(Cl)ccc2n1	inactive
CC1CCC(NC(=O)c2ccc(N3CCCC3=O)cc2)CC1 (stereo unspecified)	inactive
O=C1c2ccccc2C(=O)c2c1cccc2N1CCN(C/C=C/c2ccccc2)CC1	inactive
Cc1ccc(SCC(=O)Nc2nncs2)cc1	inactive
FC(F)(F)c1cccc(NC(=S)Nc2cccc(Cl)c2)c1	-9.9 (active)
CC(Oc1ccc2ccccc2c1)C(=O)NNC(=S)NC(=O)c1ccco1 (stereo unspecified)	-5.21 (active)
CC(=O)c1c(C)[nH]c(C(=O)COC(=O)CCOc2ccc(C)cc2)c1C	inactive
COc1ccc(C(=O)N[C@H](C(=O)NCc2ccccc2)C(C)C)cc1	inactive
Cc1ccc(C(=O)CN2C(=O)NC3(CCc4ccccc43)C2=O)c(C)c1 (stereo unspecified)	inactive
CCOCCn1[nH]c2ccccc2c1=O	inactive
O=C(Nc1cccc2cccnc12)c1cccc(N2C(=O)CCC2=O)c1	inactive
COc1ccc(Cc2nnc(SCC(=O)N(c3ccccc3)C(C)C)n(N)c2=O)cc1	inactive
COc1ccc(C(=O)NCC2CCCN2S(=O)(=O)c2cccs2)cc1OC (stereo unspecified)	inactive
CC1(C)S[C@@H]2[C@H](NC(=O)COc3ccccc3)C(=O)N2C1C(=O)OCc1ccccc1 (stereo partly specified)	inactive
Cc1ccc(C(=O)NC2CCCC(C)C2C)cc1S(=O)(=O)N1CCCCC1 (stereo unspecified)	-9.32 (active)
CC1CCN(C(=O)c2cccc(S(=O)(=O)N3CCCc4ccccc43)c2)CC1	inactive
O=S(=O)(NCCCc1ccccc1)c1ccc(Br)cc1	inactive
COc1ccc(/C=C(\C#N)C(=O)NCCCn2ccnc2)cc1	inactive
COc1ccc(/C=C2\SC(=S)N(CCCC(=O)NC3CCCC3)C2=O)cc1OC	inactive

SMILES	B-score
O=C(Nc1cc(-c2ccccc2)nn1-c1ccccc1F)c1ccc([N+](=O)[O-])cc1	inactive
N#CCN(C(=O)COC(=O)C1CC2CCCC(C1)C2=O)c1ccccc1 (stereo unspecified)	inactive
CCCCn1c(SCC(=O)NCC2CCCO2)nc2ccc(N3CCOCC3)cc2c1=O (stereo unspecified)	-5.48 (active)
COc1ccc(-c2cc(C(=O)N/N=C/c3cccnc3)c3ccccc3n2)c(OC)c1	inactive
O=C(Cc1ccc(Br)cc1)NCCc1ccccc1	inactive
CNCC(O)c1ccc(O)c(O)c1 (stereo unspecified)	-5.02 (active)
Cc1ccc(NS(=O)(=O)c2ccc(F)cc2)nc1	inactive
Cc1ccc2c(C)c(C(=O)N3CCN(c4ccncc4)CC3)oc2c1C	inactive
O=C(Nc1ccc(F)c(Cl)c1)C1CCN(S(=O)(=O)c2cccnc2)CC1	-5.54 (active)
CC(C)CCn1c(CN(C)Cc2ccccc2)nc2c1c(=O)n(C)c(=O)n2C	-5.25 (active)
Cc1oc2cc(Br)c(O)c(Br)c2c1C(=O)c1ccccc1	inactive
O=C(NCCc1ccc2c(c1)OCCO2)c1cc2ccccc2o1	-5.1 (active)
COc1ccc(Cl)cc1NC(=O)CN(C)C(=O)c1cc2ccccc2cc1OC	inactive
CC(=O)N1CCc2c(sc(NC(=O)CCS(=O)(=O)c3ccc(C)cc3)c2C(N)=O)C1	inactive
CCCn1c2ccccc2c2cnn(CC(=O)NCCCN3CCCCC3CC)c(=O)c21 (stereo unspecified)	-7.41 (active)
COc1ccc(CNC(=O)c2ccc3oc(C(C)C)nc3c2)cc1	inactive
O=C(CCCN1C(=O)CSc2ncccc21)N1CCN(c2cccc(C(F)(F)F)c2)CC1	-9.61 (active)
N#Cc1ccc(C(=O)Nc2cccc3cccnc23)c(F)c1	-5.02 (active)
Cc1cc(=O)[nH]c(SCc2cc(Cl)ccc2OC(F)F)n1	inactive
COc1ccc(/C=N/NC(=O)c2cc(-c3cccc(C)c3)nc3ccccc23)cc1O	inactive
O=C(NCC(c1ccco1)N1CCc2ccccc2C1)c1ccccc1Cl (stereo unspecified)	inactive
COC(=O)[C@]1(C)N[C@H](c2ccc(-c3ccc(Cl)c(Cl)c3)cc2)[C@@H]2C(=O)N(C)C(=O)[C@@H]21	inactive
O=C(NNC(=O)c1ccc(Cl)cc1Cl)c1cccs1	inactive
CC(C)c1ccc(S(=O)(=O)N2CCN(C(=O)CN3C(=O)NC(C)(c4ccccc4)C3=O)CC2)cc1 (stereo unspecified)	inactive

SMILES	B-score
Cn1c(=N)n(CC(O)c2cccs2)c2ccccc21 (stereo unspecified)	inactive
CCOc1cc(N2CCOCC2)c(OCC)cc1NC(=O)COc1cccc(Cl)c1	inactive
CCOC(=O)c1cc2occc2n1CC(=O)N1CCN(C(=O)c2ccco2)CC1	inactive
Cc1ccccc1Nc1c([N+](=O)[O-])ccc2nonc12	inactive
N#CC1(NC(=O)COC(=O)CSc2ccc(F)cc2)CCCCC1	inactive
Cc1cc(C)n(-c2nc(SCC(=O)N3CCCC3)c3c4c(sc3n2)CCCC4)n1	inactive
COc1cccc(CC2(CO)CCCN(Cc3ccc(OC(F)F)cc3)C2)c1 (stereo unspecified)	inactive
Cc1cc(/C=C2/NC(=O)NC2=O)c(C)n1-c1cccnc1	inactive
CN(CC(=O)Nc1cccc(F)c1)C(=O)C1=COCCO1	inactive
CCn1c(SCCC(C)C)nnc1-c1c[nH]c2ccccc12	-5.53 (active)
COc1ccc(/C=C2/SC(=O)N(CCCCCC(=O)Nc3ccccc3C(=O)O)C2=S)cc1	-9.31 (active)
Cc1ccc(S(=O)(=O)N2CCN(C(=O)Cc3sc(C)nc3-c3ccc(F)cc3)CC2)c(C)c1	inactive
O=C(O)/C=C/c1cn(-c2ccccc2)nc1-c1cccs1	inactive
COCCNc1nc(-n2nc(C)cc2C)nc2sc3c(c12)CCCC3	-4.98 (active)
O=C(Nc1cccc(C(F)(F)F)c1)c1ccc(N2CCNCC2)c([N+](=O)[O-])c1	inactive
CN(C)C1=NC[C@H](Cc2ccccc2)N1CCc1ccc(F)cc1	inactive
CCc1nccn1S(=O)(=O)c1cccc([N+](=O)[O-])c1	inactive
Cc1ccc(C)c(-c2nnc(NC(=O)CS(=O)(=O)c3ccccc3)o2)c1	inactive
N=c1oc2ccccc2cc1C(=O)NCc1ccccc1	inactive
COc1ccc(S(=O)(=O)N2CCCCCC2)cc1C(=O)N(C)Cc1cccc(OC)c1OC	inactive
O=C(CN1CCOCC1)Nc1cccc([N+](=O)[O-])c1	inactive
CCN1C(=O)[C@H]2[C@@H](c3ccc(C)cc3)N3C(=O)N(c4cccc(Br)c4)C(=O)[C@@]3(CC)[C@H]2C1=O	inactive
CCOc1ccccc1Nc1ccc2nonc2c1[N+](=O)[O-]	-6.62 (active)
CCOC(=O)c1cnc2nc(SCc3ccccc3Cl)[nH]n2c1=O	inactive
